Measurements: PubChem BioAssay AID1159580 (chemical genetic matrix, 2015)
The campaign covered roughly 5,500 compounds. About 2,000 (36%) were called active. Roughly 18% stayed inconclusive and do not appear here. No stated cut-off is given here; in the data, active means normalized growth mostly below about 0.91 (no sharp cut-off); inconclusive means no clear call, values can overlap the other calls; inactive means mostly above about 0.92. The list shows a part of the results.

Test: chemical genetic growth profiling, strain panel (AID 1159580);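 further: tested at 20 µM; growth read once vehicle control cultures reached saturation at 30 °C; 1 = growth at the plate median or of vehicle wells; lower values mean less growth of the strain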
Conditions: growth OD
[1] = S. cerevisiae deletion strains, locus YHR030C, strain SLT2, hits give low values
[2] = S. cerevisiae deletion strains, locus YHR079C, strain IRE1, hits give low values
[3] = S. cerevisiae deletion strains, locus YJL095W, strain BCK1, hits give low values
[4] = S. cerevisiae deletion strains, locus YJR066W, strain TOR1, hits give low values
[5] = S. cerevisiae deletion strains, locus YLR113W, strain HOG1, hits give low values
[6] = S. cerevisiae deletion strains, locus YNL183C, strain NPR1, hits give low values
[7] = S. cerevisiae deletion strains, locus YOR231W, strain MKK1, hits give low values
[8] = S. cerevisiae deletion strains, locus YPL256C, strain CLN2, hits give low values
[9] = S. cerevisiae deletion strains, locus YDL101C, strain DUN1, hits give low values

Measured: normalized growth

CC(O)Cn1cnc2c1c(=O)n(C)c(=O)n2C (stereo not drawn)
inactive: [1] 1.05 | [2] 1.07 | [3] 1.05 | [4] 0.991 | [5] 1.04 | [6] 1 | [7] 1.03 | [8] 1.04

O=C(Nc1ccc(OC(F)(F)F)cc1)Nc1cncc(C(F)(F)F)c1
inactive: S. cerevisiae deletion strains, locus YAR019C, strain CDC15, hits give low values 0.987 | S. cerevisiae deletion strains, locus YBL105C, strain PKC1, hits give low values 0.995 | S. cerevisiae deletion strains, locus YBR135W, strain CKS1, hits give low values 0.989 | S. cerevisiae deletion strains, locus YBR136W, strain MEC1, hits give low values 0.994 | S. cerevisiae deletion strains, locus YBR160W, strain CDC28, hits give low values 0.993 | S. cerevisiae deletion strains, locus YDL017W, strain CDC7, hits give low values 0.995 | S. cerevisiae deletion strains, locus YDL028C, strain MPS1, hits give low values 0.991 | [9] 1.01 | S. cerevisiae deletion strains, locus YDL108W, strain KIN28, hits give low values 0.988 | S. cerevisiae deletion strains, locus YDL132W, strain cdc53, hits give low values 0.995 | S. cerevisiae deletion strains, locus YDL214C, strain PRR2, hits give low values 0.913 | S. cerevisiae deletion strains, locus YDR052C, strain DBF4, hits give low values 0.989 | S. cerevisiae deletion strains, locus YDR054C, strain cdc34, hits give low values 0.996 | S. cerevisiae deletion strains, locus YDR226W, strain ADK1, hits give low values 0.991 | S. cerevisiae deletion strains, locus YDR477W, strain SNF1, hits give low values 0.943 | S. cerevisiae deletion strains, locus YER123W, strain YCK3, hits give low values 0.884 | S. cerevisiae deletion strains, locus YER133W, strain GLC7, hits give low values 0.93 | S. cerevisiae deletion strains, locus YFL009W, strain cdc4, hits give low values 0.982 | S. cerevisiae deletion strains, locus YFL029C, strain CAK1, hits give low values 0.991 | S. cerevisiae deletion strains, locus YFR003C, strain YPI1, hits give low values 0.999 | S. cerevisiae deletion strains, locus YFR019W, strain FAB1, hits give low values 0.911 | S. cerevisiae deletion strains, locus YFR028C, strain CDC14, hits give low values 0.986 | S. cerevisiae deletion strains, locus YGR040W, strain KSS1, hits give low values 0.941 | S. cerevisiae deletion strains, locus YGR052W, strain FMP48, hits give low values 0.929 | S. cerevisiae deletion strains, locus YGR092W, strain DBF2, hits give low values 0.919 | [2] 0.824 | S. cerevisiae deletion strains, locus YHR082C, strain KSP1, hits give low values 0.968 | S. cerevisiae deletion strains, locus YHR205W, strain SCH9, hits give low values 0.888 | S. cerevisiae deletion strains, locus YIL147C, strain SLN1, hits give low values 0.996 | [3] 0.877 | S. cerevisiae deletion strains, locus YJL128C, strain PBS2, hits give low values 0.951 | S. cerevisiae deletion strains, locus YJL157C, strain FAR1, hits give low values 0.923 | S. cerevisiae deletion strains, locus YJR016C, strain ILV3, hits give low values 0.994 | S. cerevisiae deletion strains, locus YJR066W, strain TOR1 (second series), hits give low values 0.88 | [4] 0.942 | S. cerevisiae deletion strains, locus YKL048C, strain ELM1, hits give low values 0.964 | S. cerevisiae deletion strains, locus YKL067W, strain YNK1, hits give low values 0.916 | S. cerevisiae deletion strains, locus YKL101W, strain HSL1, hits give low values 0.905 | S. cerevisiae deletion strains, locus YKL193C, strain SDS22, hits give low values 0.996 | S. cerevisiae deletion strains, locus YKL203C, strain TOR2, hits give low values 0.964 | S. cerevisiae deletion strains, locus YLR133W, strain CKI1, hits give low values 0.91 | S. cerevisiae deletion strains, locus YLR403W, strain SFP1, hits give low values 0.945 | S. cerevisiae deletion strains, locus YML070W, strain DAK1, hits give low values 0.89 | S. cerevisiae deletion strains, locus YMR001C, strain CDC5, hits give low values 0.998 | S. cerevisiae deletion strains, locus YMR205C, strain PFK2 (second series), hits give low values 0.927 | S. cerevisiae deletion strains, locus YMR277W, strain FCP1, hits give low values 0.992 | S. cerevisiae deletion strains, locus YNL006W, strain LST8, hits give low values 0.99 | S. cerevisiae deletion strains, locus YNL020C, strain ARK1, hits give low values 0.914 | S. cerevisiae deletion strains, locus YNL161W, strain CBK1, hits give low values 0.971 | [6] 0.915 | S. cerevisiae deletion strains, locus YNL207W, strain RIO2, hits give low values 0.985 | S. cerevisiae deletion strains, locus YNL222W, strain SSU72, hits give low values 0.994 | S. cerevisiae deletion strains, locus YNL307C, strain MCK1 (second series), hits give low values 0.886 | S. cerevisiae deletion strains, locus YOL078W, strain AVO1, hits give low values 0.993 | S. cerevisiae deletion strains, locus YOL136C, strain PFK27, hits give low values 0.882 | S. cerevisiae deletion strains, locus YOR061W, strain CKA2, hits give low values 0.952 | S. cerevisiae deletion strains, locus YOR119C, strain RIO1, hits give low values 0.995 | [7] 0.865 | S. cerevisiae deletion strains, locus YOR329C, strain SCD5, hits give low values 0.994 | S. cerevisiae deletion strains, locus YPL031C, strain PHO85, hits give low values 0.921 | S. cerevisiae deletion strains, locus YPL153C, strain RAD53, hits give low values 0.928 | S. cerevisiae deletion strains, locus YPL204W, strain HRR25, hits give low values 0.892 | S. cerevisiae deletion strains, locus YPL209C, strain IPL1, hits give low values 0.998 | S. cerevisiae deletion strains, locus YPR025C, strain CCL1, hits give low values 0.994 | S. cerevisiae deletion strains, locus YPR106W, strain ISR1, hits give low values 0.982 | S. cerevisiae deletion strains, locus YPR111W, strain DBF20, hits give low values 0.969 | S. cerevisiae deletion strains, strain NNK1, hits give low values 0.978 | S. cerevisiae deletion strains, strain TSCII, hits give low values 0.983
active: [1] 0.822 | [5] 0.739 | [8] 0.763

COc1cc(NC(=O)Nc2ccc(OC(F)(F)F)cc2)cc(C(F)(F)F)c1
inactive: S. cerevisiae deletion strains, locus YAL013W, strain DEP1, hits give low values 0.987 | S. cerevisiae deletion strains, locus YBR229C, strain ROT2, hits give low values 0.987 | [9] 0.997 | S. cerevisiae deletion strains, locus YDL134C, strain PPH21, hits give low values 1.01 | S. cerevisiae deletion strains, locus YDR150W, strain NUM1, hits give low values 0.971 | S. cerevisiae deletion strains, locus YEL061C, strain CIN8, hits give low values 0.961 | S. cerevisiae deletion strains, locus YGR078C, strain PAC10, hits give low values 0.984 | [1] 0.895 | S. cerevisiae deletion strains, locus YHR087W, strain rtc3, hits give low values 0.984 | S. cerevisiae deletion strains, locus YJL187C, strain SWE1, hits give low values 1.01 | S. cerevisiae deletion strains, locus YJR043C, strain POL32, hits give low values 0.999 | S. cerevisiae deletion strains, locus YJR075W, strain HOC1, hits give low values 1 | S. cerevisiae deletion strains, locus YLR039C, strain RIC1, hits give low values 0.895 | S. cerevisiae deletion strains, locus YLR058C, strain SHM2 (second series), hits give low values 1 | S. cerevisiae deletion strains, locus YLR085C, strain ARP6, hits give low values 0.951 | S. cerevisiae deletion strains, locus YLR262C, strain YPT6, hits give low values 0.968 | S. cerevisiae deletion strains, locus YML094W, strain GIM5, hits give low values 0.919 | S. cerevisiae deletion strains, locus YMR219W, strain ESC1, hits give low values 1.02 | S. cerevisiae deletion strains, locus YMR263W, strain SAP30, hits give low values 0.991 | S. cerevisiae deletion strains, locus YMR307W, strain GAS1, hits give low values 0.864 | S. cerevisiae deletion strains, locus YNL153C, strain GIM3, hits give low values 0.987 | S. cerevisiae deletion strains, locus YNL298W, strain CLA4 (second series), hits give low values 0.923 | S. cerevisiae deletion strains, locus YNL322C, strain KRE1, hits give low values 1.01 | S. cerevisiae deletion strains, locus YNR030W, strain Alg12, hits give low values 0.935 | S. cerevisiae deletion strains, locus YOL006C, strain TOP1, hits give low values 0.996 | S. cerevisiae deletion strains, locus YPL055C, strain LGE1, hits give low values 0.928 | S. cerevisiae deletion strains, locus YPL241C, strain CIN2, hits give low values 0.893 | S. cerevisiae deletion strains, locus YPR135W, strain CTF4, hits give low values 1 | S. cerevisiae strains, strain wild type, hits give low values 1.01
